“And” between values parts separate entries of the source, which are not always exact repeats. Equal values may be shown once. The panel holds about 83,000 compounds, 20% with a hit somewhere; the sample as a whole holds those more often.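 Activity criterion: percent growth below 10, measured after cells in 96-well plates were exposed to a single compound concentration for 48 hours.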 The source made the active and inactive calls.

The experiment relates to A498 renal. As to the kind of experiment: NCI-60 one-dose screen, 48 h (100 = growth as untreated, 0 = no growth, -100 = all killed). The note with it: 10 µM. The method, then: Growth inhibition of the A498 human tumor cell line is measured as a screen for anti-cancer activity. Cells are grown in 96 well plates and exposed to the test compound for 48 hours. Compounds are tested at a single concentration, which is 10^-5 M for most compounds. The reported endpoint is percent growth (GI% or GIPRCNT), where numbers from 0 - 100% represent growth inhibition, and numbers from -100% - 0 represent cell death. For example, a value of 40 represents 60% growth inhibition. A value of 0 means no net growth occurred over the course of the experiment. A value of -40 indicates 40% of cells at the beginning of the experiment died by the end of the experiment. A value of -100 means all cells are dead at the end of the experiment.
NCI-60 Human Tumor Cell Lines Screen was performed using the standard one-dose NCI protocol, which is described in more detail at https://dtp.cancer.gov/discovery_development/nci-60/default.htm.
Compounds with GIPRCNT values below 10 were considered active. Activity score was based on GIPRCNT using the following formula: […]
Score is 0 for GIPRCNT values of 100 or above, 50 for GIPRCNT values of 0, and 100 for GIPRCNT values of -100.
`[O-][n+]1ccccc1S`: the growth was 78.7% (inactive). As for `[Cl][Hg][c]1ccc(Cl)s1`, the growth was 104% (inactive). As to `[Cl][Sn]([c]1ccccc1)([c]1ccccc1)[c]1ccccc1`, the growth is -91% (active). As for `O=C(CBr)Nc1ccccc1`, the figure is 108% (inactive); as for `Cc1ccc(C(=O)C2C(c3ccccc3)N2C2CCCCC2)cc1` (stereo not given), 105% (inactive) and 89% (inactive). With `CN(CCCl)c1ccc(/C=C/C2=[N+](C)c3ccccc3C2(C)C)cc1`, the growth was 66.3% (inactive). In the case of `CS(=N)(=O)CCC(N)C(=O)O` (stereo not given), the growth is 129% (inactive).

As for `O=[N+]([O-])/C=C\c1ccc2c(c1)OCO2`, the growth is 96.5% (inactive).

Turning to `O=[N+]([O-])/C=C/c1ccc(Cl)cc1[N+](=O)[O-]`, the growth was 106% (inactive). As for `O=[N+]([O-])c1ccc(N2CCOCC2)c2c1no[n+]2[O-]`, the figure is -14.1% (active); as for `COc1cc2c(cc1OC)C13CCN4CC5=CCOC6CC(=O)N2C1C6C5CC43` (stereo not given), 108% (inactive) and 87.2% (inactive). As for `Cc1cc([N+](=O)[O-])c2ccccc2[n+]1[O-]`, the growth was -59.8% (active) and -80.3% (active). As for `O=S(=O)(F)c1ccc(Cl)cc1`, the figure is 122% (inactive); as for `CC(C)c1cc([N+](=O)[O-])cc([N+](=O)[O-])c1O`, 108% (inactive); as for `COC12c3c(C)cc(O)c4c(=O)occ(c34)C(=O)C1C13COC(=O)c4c(O)cc(C)c(c41)C(=O)C2C3OC(C)=O` (stereo not given), 114% (inactive).

Consider `C[C@]12CC[C@H]3[C@@H](CCC4=CC(=O)CC[C@@H]43)[C@@H]1CC[C@@H]2OC(=O)N(CCCl)N=O`, for which the growth is 58% (inactive). For `COc1cc(/C=C(/C)[N+](=O)[O-])ccc1O` the value was 87.9% (inactive) and 100% (inactive); for `O=[P+](O)c1ccccc1`, 104% (inactive); for `CC(=O)[O][Hg][c]1c(C)c(C)cc(C)c1C`, 101% (inactive).

In the case of `C=NCC#N`, the growth was 110% (inactive). Take `CC(C)(C)OOC(=O)/C=C\C(=O)OOC(C)(C)C`: the growth was 109% (inactive).

With `Cn1c(O)c(N=O)c(=O)n(C)c1=O`, the growth was 84.5% (inactive) and 97% (inactive). As for `O=c1[nH]c2ccccc2n1C1CCN(CCCC(c2ccc(F)cc2)c2ccc(F)cc2)CC1`, the figure is 27.2% (inactive) and -9.09% (active); as for `C#CC1(O)CCC(C(C)(C)C)CC1` (stereo not given), 99.5% (inactive). As for `COc1ccc(/C=C(\C)[N+](=O)[O-])cc1OC`, the figure is 111% (inactive); as for `CCOP(=O)(OCC)C(O)c1ccccc1Cl` (stereo not given), 103% (inactive); as for `O=C(O)c1cc(Cc2ccc(O)c(C(=O)O)c2)ccc1O` (tested in a mixture with another compound), 84.7% (inactive). Regarding `[Cl][Hg][c]1ccc2ccccc2c1`, the growth is -9.18% (active). Consider `CC(=O)Nc1c2sscc-2n(C)c1=O`, for which the growth is -100% (active). As to `COc1ccc2c(ccc3oc([N+](=O)[O-])cc32)c1`, the growth was -76.1% (active).

Regarding `COc1ccc(/C=C\[N+](=O)[O-])cc1OC`, the growth is 92.9% (inactive) and 77.8% (inactive). Turning to `O=C(CCl)Nc1ccc(Cl)cc1`, the growth was 113% (inactive). For `C/C(=C\c1ccc(Cl)c(Cl)c1)[N+](=O)[O-]`, the growth was 103% (inactive) and 79.2% (inactive). Regarding `O=[N+]([O-])/C=C/c1ccc([N+](=O)[O-])cc1`, the growth is 19.7% (inactive) and 126% (inactive). For `COc1cc2c(c(OC)c1OC)-c1ccc(O)c(=O)cc1[C@@H](NC(C)=O)CC2`, the growth was 63.7% (inactive). For `C[CH2][Hg][S]c1ccccc1C(=O)O`, the growth is 18.1% (inactive). On to `O=C1CCC(=O)N1SC(Cl)(Cl)Cl`, for which the growth was 127% (inactive). As for `CN(C)CC1(N)C(=O)NC(=O)NC1=O`, the figure is 54.9% (inactive); as for `CC/C(=C/c1ccc(OC)cc1)[N+](=O)[O-]`, 85.5% (inactive). Take `COC1CC2C=C(C)/C=C/C=C/C(=O)NC(c3ccccc3)C/C=C/CCC(O)CC(=O)C2=C1O` (stereo not given): the growth is -87.7% (active).

The record behind these values is PubChem BioAssay (NCI).
